# The campaign covered roughly 420,000 compounds. About 64,000 (15%) were called active. About 27% were inconclusive and are not listed. Not all results are given here. Where a call stands in place of a potency, no number is given. Unmarked numbers belong to inactive results. Calls come from the whole dose curve; as a rule, active = well fitted inhibition curve with a large enough effect; inconclusive = small, poorly fitted or top-dose-only effect; inactive = flat fitted curve, though single readings scatter.
# Experiment: qHTS for Inhibitors of human tyrosyl-DNA phosphodiesterase 1 (TDP1): qHTS in cells in absence of CPT; note: nearly all actives have a fitted effect of over 55% in size
# Details: DT40 Tdp1-/- hTDP1 cells, no CPT, ATP luminescence, 48 h; activity change, negative = growth inhibition: at 46.2 µM (top of the series)
# Summary of the method: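 A cellular qHTS used chicken DT40 cells lacking endogenous Tdp1 but carrying stably transfected human TDP1. Compounds were applied without camptothecin, and cell growth kinetics were judged by ATP-dependent luminescence after ≥48 hr.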
# Potency is the fitted concentration of half-maximal effect.
Compound,Potency,"activity change, negative = growth inhibition"
O=C1CCC(CCC(=O)N2CCCC(C(=O)c3ccc(Cl)cc3)C2)=NN1 (configuration not stated),inactive,
CN1CCN(C2Cc3ccc(Cl)cc3Sc3ccc(F)cc32)CC1 (configuration not stated),18.4 µM (active),
Clc1ccc(Cc2nnc(-c3cccs3)o2)cc1,inactive,
CC(=O)N1CCC(C(=O)OCc2ccc(Cl)cc2)(c2ccccc2)CC1,11.6 µM (active),
Cc1cccc(OCc2ccc(C(=O)Nc3ccc(F)cc3)cc2)c1,inactive,
Cc1cccc(N=C2SC(C)CN2C(=O)CN2C(=O)NC3(CCCC3)C2=O)c1 (configuration not stated),inactive,
CN[C@@H]1[C@@H](O)[C@@H](O[C@@H]2[C@H](O)[C@H](O[C@H]3OC(CN)=CC[C@H]3N)[C@@H](N)C[C@H]2N)OCC1(C)O (some centres not stated),inactive,
O=C(Nc1ccc(S(=O)(=O)N2CCOCC2)cc1)c1ccc2ncsc2c1,inactive,
C=C(Cl)COC(=O)C1C2C=CC(C2)C1C(=O)O (configuration not stated),inactive,
CC1(Cc2ccccc2C#N)C(=O)Nc2ccc(-c3ccc4[nH]ccc4c3)cc21 (configuration not stated),4.11 µM (active),
C[C@@H]1O[C@@H](OC[C@H]2O[C@@H](Oc3c(-c4ccc(O)cc4)oc4cc(O)cc(O)c4c3=O)[C@H](O)[C@@H](O)[C@@H]2O)[C@H](O)[C@H](O)[C@H]1O,inactive,
CC1CCc2c(sc3c2C2=NS(=O)(=O)CCN2C=N3)C1 (configuration not stated),inactive,
CC(=O)N1CCN(CCN=CC2=C(O)CC(C)(C)CC2=O)CC1,inactive,
Cc1ccc(-n2ncc3c(Nc4cccc(C(=O)O)c4)ncnc32)cc1,inactive,
COc1ccc(OC)c(NC(=O)CSc2nc3cccnc3n2C)c1,16.4 µM (active),
CCC(C)[C@H](NC(=O)N1c2ccccc2NC(=O)[C@@H]1C(C)C)C(=O)N[C@@H](Cc1ccccc1)C(=O)O (some centres not stated),inactive,
COc1cnn(-c2ccc([N+](=O)[O-])cc2)c(=O)c1Cl,inactive,
C(#CCN1CCOCC1)CCCN1CCOCC1,inactive,
CCOC(=O)c1cccc(NC(=O)CCc2c(C)nc3ncnn3c2C)c1,inactive,
COc1cccc(CNC(=O)CCCC(=O)Nc2cccc([N+](=O)[O-])c2)c1,inactive,
Cc1cc(C)cc(OCC(=O)NC(C)c2ccccc2)c1 (configuration not stated),inactive,
Cc1cccc(C=CC(=O)c2ccc(Cl)cc2)c1,13 µM (active),
CCOC(=O)N1CCN(CCC(=O)Nc2ccccc2)CC1,inactive,
COc1ccc(C(=O)NC2CCN(C(=S)Nc3ccccc3)CC2)cc1,inactive,
COc1ccccc1CNC(=O)COC(=O)c1sc(C)nc1C,inactive,
O=C(N1CCOCC1)N(Cc1ccccc1)c1ccccn1,inactive,

Compound,Potency,"activity change, negative = growth inhibition"
CC(C)CCNC(=O)c1cccnc1Sc1ccccc1,inactive,
O=C(CN(C(=O)c1csnn1)c1ccc(Br)cc1)NC1CCCC1,inactive,
NS(=O)(=O)c1ccc(CCNC(=O)CNC(=O)Cc2ccccc2)cc1,inactive,
CCOc1cccc(=O)c2c(C)n(CC3CCCO3)c(C)c12 (configuration not stated),inactive,
C/C(=N/OC(=O)c1cccc(C(F)(F)F)c1)c1cnccn1,inactive,
CCc1ccccc1NC(=O)CCOc1ccccc1,inactive,
Cc1nn(-c2ccccc2)c(C)c1NC(=O)COC(=O)c1cc(Cl)ccc1O,inactive,
CSc1ncc(Cl)c(C(=O)Nc2ccc(S(=O)(=O)N3CCCC(C)C3)cc2)n1 (configuration not stated),14.6 µM (active),
CC(C)(C)c1ccc(C(=O)NCC(c2ccco2)S(=O)(=O)c2ccc(F)cc2)cc1 (configuration not stated),20.6 µM (active),
Cc1cc(C)cc(NC(=S)NCCCN2CCOCC2)c1,inactive,
CC(C)NC(=O)c1ccc(Sc2ccccc2)c([N+](=O)[O-])c1,inactive,
CC(C)(C(=O)N1CCC1(C)C(=O)NS(=O)(=O)c1ccc(Br)cc1)c1ccccc1 (configuration not stated),inactive,
CCN1CCN(C(C(=O)NC2CCCC2)c2cc3c(cc2[N+](=O)[O-])OCO3)CC1 (configuration not stated),inactive,
Cc1ccccc1CSc1nnc(-c2cccnc2)n1N,inactive,
Cc1ccc(C)c(N(CC(=O)NCc2ccco2)C(=O)CCC(=O)Nc2ccccn2)c1,inactive,
Cc1cccc(C)c1NC(=O)NC1=CCCN1C,inactive,
COc1ccc(C2C3=C(CCCC3=O)N(CC(=O)O)C3=C2C(=O)CCC3)cc1,inactive,
CCOC(=O)N1CCc2c(sc3c2c(=O)n(Cc2ccccc2)c(=O)n3CC(=O)Nc2cccc(C)c2)C1,inactive,
O=C(NCCc1ccccc1)C(=O)NCC(c1ccco1)S(=O)(=O)c1ccccc1 (configuration not stated),inactive,
Cc1ccsc1C(=O)NCCc1ccco1,inactive,
COC(=O)c1cccc(N2C(=O)C3C4C=CC(CC4)C3C2=O)c1 (configuration not stated),inactive,
CC(Oc1ccc2c(-c3ccccc3)cc(=O)oc2c1)C(=O)NC(Cc1c[nH]c2ccccc12)C(=O)O (configuration not stated),inactive,
CN(C)c1ccc(/C=N/Nc2cc(N3CCOCC3)nc(N3CCOCC3)n2)cc1,inactive,
O=C1NC(c2ccccc2)=NC1(Nc1ccccn1)C(F)(F)F (configuration not stated),inactive,
CNC(=O)C1CCN(S(=O)(=O)c2c(C)noc2/C=C/c2cccc(C)c2)CC1,inactive,
COc1c(C)cc(C(=O)C2CCCN(S(=O)(=O)c3c(C)noc3C)C2)cc1C (configuration not stated),16.4 µM (active),

Compound,Potency,"activity change, negative = growth inhibition"
COc1ccc(NC(=O)CC2C(=O)OCC3CCCCN32)cc1Cl (configuration not stated),inactive,
COc1ccc(NS(=O)(=O)c2cc(NC(=O)C3CCCCC3)ccc2N2CCOCC2)cc1,13 µM (active),
Cc1ccc(S(=O)(=O)N(C)c2ccc(OCC(=O)NC3=NCCS3)cc2)cc1,inactive,
COC(C)C(C(=O)OCC1=CCN2CC[C@H](O)[C@@H]12)C(C)C (some centres not stated),,-18.8% [at 9.04 µM]
CC(=O)Nc1ccc(NS(=O)(=O)c2cc(C)sc2C)cc1,inactive,
COc1ccc(F)cc1C(=O)COC(=O)c1n[nH]c(=O)c2ccccc12,inactive,
C#CCOCCOCCOCCNc1nc(N2CCN(C(=O)C([C@@H](C)O)n3cc([C@@H](N)CCCCN)nn3)CC2)nc(N2CCN(C(=O)[C@H](CCCCN)n3cc(CN)nn3)CC2)n1 (some centres not stated),inactive,
CCOC(=O)c1cc2ccccc2nc1C,inactive,
COC(C[C@H](O)CC(=O)COCc1ccccc1)OC,inactive,
Cc1cc(-c2ccc(S(=O)(=O)N3CCc4ccccc4C3)s2)on1,inactive,
O=C(CNC(=O)c1cccnc1)N/N=C/c1cc(Br)c(O)c(Br)c1,inactive,
CCC(C)(C)C1CCC(=NNC(=O)c2ccc(Br)o2)CC1 (configuration not stated),inactive,
CC[n+]1cc(C)ccc1/C=C/c1ccc(N(C)C)cc1,0.0259 µM (active),
Cc1ccc(NC(=S)NC(NC(=O)Cc2cccc3ccccc23)C(Cl)(Cl)Cl)cc1 (configuration not stated),inactive,
CCCCc1cc(=O)oc2cc(C)cc(OCc3nn[nH]n3)c12,inactive,
Cc1ccc(N/C=C/C(=O)c2ccccc2)cc1C,inactive,
C[C@@H]1NS(=O)(=O)c2cc(Cl)ccc2O[C@@H]1c1ccccc1,inactive,
Cc1ccc(-c2csc(NC(=O)Cn3[nH]c(=O)c4ccccc4c3=O)n2)cc1,16.4 µM (active),
CC(=O)c1sc(N)nc1C,inactive,
Cc1cc(C)n(-c2ccc(Cl)c(C(=O)O)n2)n1,inactive,
Cc1cccc(NC(=O)Cn2cc(S(=O)(=O)Cc3ccccc3Cl)c3ccccc32)c1,20.6 µM (active),
O=C(COC(=O)c1ccccc1)c1ccc2c(c1)OCCO2,inactive,
CC(C)Sc1nc(N)nc2c1ncn2C1OC(CO)C(O)C1O (configuration not stated),inactive,
C=CCN1C(=O)C(Cc2ccc(OCC)cc2)SC1=Nc1ccc(C(=O)O)cc1 (configuration not stated),inactive,
CCc1ccc(-c2nn(-c3ccccc3C)cc2C(=O)N2CCN(C3CCS(=O)(=O)C3)CC2)cc1 (configuration not stated),inactive,
COCCn1c(CN2CCC(Cc3ccccc3)CC2)nc2c1c(=O)n(C)c(=O)n2C,7.31 µM (active),

Compound,Potency,"activity change, negative = growth inhibition"
O=C(Cn1cc(C(F)(F)F)ccc1=O)Nc1ccc2c(c1)OCCO2,inactive,
COc1ccc(S(=O)(=O)N2CCC(C(=O)OCC(=O)c3ccccc3)CC2)cc1[N+](=O)[O-],inactive,
CCc1ccc(C(=O)NC(=S)Nc2ccccc2N2CCOCC2)cc1,inactive,
Cc1nc(N)sc1N=Nc1c(C)n(C)n(-c2ccccc2)c1=O,inactive,
CCOC(=O)N1CCN(C(=O)C(=O)Nc2sc3c(c2C#N)CC(C)(C)OC3)CC1,inactive,
CC(=O)c1cccc(NC(=O)COc2ccc(S(=O)(=O)N3CCOCC3)cc2)c1,inactive,
Cc1ccc2c(c1)N(CC(=O)NCCCN1CCCCC1)C(=O)c1cccnc1O2,inactive,
O=C(NCc1ccc(F)cc1)c1cc(C2CCCCN2C(=O)C2CCCCC2)on1 (configuration not stated),23.1 µM (active),
O=C(NCCCn1ccnc1)C(=O)c1cn(CC(=O)N2CCCCCC2)c2ccccc12,inactive,
COc1cccc(-n2cc(C(=O)O)c3ccccc3c2=O)c1,inactive,
CCCCCCCCOC1OC(CO)C(O)C(O)C1NC(C)=O (configuration not stated),inactive,
COCc1nc2ccccc2n1Cc1ccccc1Br,16.4 µM (active),
CCS(=O)(=O)N(C)[C@@H]1c2cc(C#N)ccc2OC(C)(C)[C@H]1O,inactive,
COc1ccc(CCNC(=O)CN(c2ccccc2)S(C)(=O)=O)cc1,inactive,
CCC(C)n1[nH]c(=O)cc1N (configuration not stated),inactive,
COc1cc(CNCc2ccc3c(c2)OCO3)c([N+](=O)[O-])cc1OC,inactive,
Cc1ccc(C(=O)Nc2nnc(-c3ccncc3)s2)o1,inactive,
CCNC(=O)NC(=O)C(C)OC(=O)C1CCN(S(=O)(=O)c2ccccc2F)CC1 (configuration not stated),inactive,
CC(C)c1cc(NCc2ccccn2)n2c(nc3ccccc32)c1C#N,11.6 µM (active),
C=CC[C@@H](Cc1ccc(F)cc1)C(=O)OC[C@H]1CCCN1C(=O)[C@H](CC=C)CC(=O)N(CCO)Cc1ccccc1,18.4 µM (active),
O=C(COC(=O)c1ccc(F)cc1)Nc1ccc2c(c1)OCO2,inactive,
O=S(=O)(NC1CCCCC1N1CCC(O)CC1)c1ccc(Cl)cc1 (configuration not stated),inactive,
CC(=O)NCCc1nc2cc(NC(=O)c3ccccc3)ccc2n1C,inactive,
COc1ccccc1N(C)S(=O)(=O)c1ccc(C(=O)NC2CCCCCC2)cc1,23.1 µM (active),
